Assay results from PubChem BioAssay (Tox21).
Records with an inconclusive call do not appear. Calls of active or inactive are those of the source. Calls follow the shape of the full dose curve.

Experiment: qHTS assay for small molecule disruptors of the mitochondrial membrane potential - cell viability (AID 720634);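 also: human HepG2 liver cancer cells; nearly all actives have a fitted effect of over 20% in size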
Settings: HepG2 viability, ATP luminescence (CellTiter-Glo), 1 h; series mostly up to 83.2 µM; activity change, negative = cytotoxicity: at the top concentration
From the text: U.S. Tox21 Program National Center for Advancing Translational Sciences [NCATS] NIH Chemical Genomics Center [NCGC] U.S. Environmental Protection Agency [EPA] National Institutes of Environmental Health Sciences [NIEHS] National Toxicology Program [NTP] U.S. Food and Drug Administration [FDA] Tox21 Assay Overview: Mitochondrial membrane potential (MMP), one of the parameters for mitochondrial function, is generated by mitochondrial electron transport chain that creates an electrochemical gradient by a series of redox reactions. This gradient drives the synthesis of ATP, a crucial molecule for various cellular processes. Measuring MMP in living cells is commonly used to assess the effect of chemicals on mitochondrial function; decreases in MMP can be detected using lipophilic cationic fluorescent dyes. […] The dye accumulates in the mitochondria of healthy cells as aggregates, with red fluorescence. The mitochondrial potential decreases and the dye could not accumulate in the mitochondria and remains in the cytoplasm in monomers, with green fluorescence. In addition to the mitochondrial potential assay, these cells were also used to test the cytotoxicity by determining the cell viability in the culture based on the quantitation of ATP present. The cytotoxicity was measured in the same assay well of MMP assay.
Tox21 Assay Protocol Summary: 2,000 HepG2 cells in 5 uL/well were dispensed into black, clear-bottom 1536-well plates using a Multidrop Combi (Thermo Scientific) dispenser. The assay plates were incubated for an overnight at 37 C to allow cells to attach to the wells, followed by the transfer of 23 nL compound or DMSO vehicle by a pin tool (Kalypsys). The plates were incubated for 1 hr at 37 C and 5% CO2, followed by the addition of 5 uL of 2X m-MPI dye into each well using Flying Reagent Dispenser (Aurora Discovery) and then CellTiter-Glo reagent was added at 4 uL/well and incubated 30 min at room temperature. Then luminescence intensity was quantified on a ViewLux CCD-based plate reader.
% is scaled to controls: 0 for no effect and ±100 for the full control effect.

| SMILES | activity change, negative = cytotoxicity | Potency |
| --- | --- | --- |
| CCCN(CCC)C(=O)C(CCC(=O)O)NC(=O)c1ccccc1 (stereo not given) | 5.32% (inactive) | – |
| CCCCNc1ccc(C(=O)OCCN(CC)CC)cc1 | 3.82% (inactive) | – |
| COC(=O)c1ccc(OC)cc1 | 5.47% (inactive) | – |
| Nc1ccc(Oc2ccc(N)c(N)c2)cc1 | 11.8% (inactive) | – |
| C1CSCCS1 | 6.85% (inactive) | – |
| OCCN(CCO)CCN(CCO)CCO | 8.06% (inactive) | – |
| CN1CCN(c2c(F)cc3c(=O)c(C(=O)O)cn(CCF)c3c2F)CC1 | -17.3% (inactive) | – |
| CC(=O)OC(C)OC(C)=O | 7.62% [at 95.3 µM] (inactive) | – |
| C=CCCC=C | 7.17% [at 95.3 µM] (inactive) | – |
| Cc1nnc(SCC2=C(C(=O)O)N3C(=O)[C@@H](NC(=O)Cn4cnnn4)[C@H]3SC2)s1 | 7.25% (inactive) | – |
| COc1cc(C)ccc1C(C)C | 0.813% (inactive) | – |
| COc1ccc(Nc2ccc(OC)cc2)cc1 | 3.04% [at 95.3 µM] (inactive) | – |
| OCc1c2ccccc2cc2ccccc12 | -10.6% [at 95.3 µM] (inactive) | – |
| CCN(CC)CCNC(=O)COc1ccc(Cl)cc1 | -3.16% (inactive) | – |
| CC(C)C1=CC2=CC[C@@H]3[C@](C)(CCC[C@@]3(C)C(=O)O)[C@H]2CC1 | -7.03% (inactive) | – |
| C=C(C)C(=O)OCCOP(=O)(O)O | -6.61% [at 95.3 µM] (inactive) | – |
| O=C(O)c1cccc(Cl)c1Cl | -9.31% (inactive) | – |
| Cc1cc2c(s1)Nc1ccccc1N=C2N1CCN(C)CC1 | -7.78% (inactive) | – |
| CCC(=O)Nc1ccc(O)cc1 | 2.48% (inactive) | – |
| CN1[C@@H]2CC[C@H]1CC(OC(=O)c1c[nH]c3ccccc13)C2 (stereo not given in full) | 18% (inactive) | – |

| SMILES | activity change, negative = cytotoxicity | Potency |
| --- | --- | --- |
| OC[C@H]1O[C@@H](O[C@H]2[C@H](O)[C@@H](O)[C@H](O)O[C@@H]2CO)[C@H](O)[C@@H](O)[C@H]1O | 10.1% (inactive) | – |
| CC(C)NCC(O)COc1ccc(CCOCC2CC2)cc1 (stereo not given) | -10.5% (inactive) | – |
| C=Cc1ccccc1 | – | inactive |
| CCCOCCC | 7.99% (inactive) | – |
| CCCCCCC | -5.56% [at 95.3 µM] (inactive) | – |
| C=CC1CO1 (stereo not given) | -5.13% [at 95.3 µM] (inactive) | – |
| CCOc1ccc(NS(=O)(=O)c2ccc(N)cc2)nn1 | 11.8% (inactive) | – |
| O=C(O)C(=O)Cc1c[nH]c2ccccc12 | 3.4% (inactive) | – |
| CCCCCCCCCCCCCCCCOP(=O)([O-])OCC[N+](C)(C)C | 11.3% (inactive) | – |
| C=CC(C)(O)CC/C=C(\C)CCC=C(C)C (stereo not given) | – | inactive |
| CCOC(=O)c1ccccc1O | – | inactive |
| O=C(O[C@@H](C(=O)O)[C@@H](OC(=O)c1ccccc1)C(=O)O)c1ccccc1 | -9.75% [at 95.3 µM] (inactive) | – |
| CN(C)C(=O)NC1(c2ccccc2)CCN(CCC[C@]2(c3ccc(Cl)c(Cl)c3)CCCN(C(=O)c3ccccc3)C2)CC1 | -8.59% [at 39.1 µM] (inactive) | – |
| CC1=CC(=O)CC(C)(C)C1=O | -0.637% [at 95.3 µM] (inactive) | – |
| O=Cc1ccc(F)c(Br)c1 | -11.7% (inactive) | – |
| CC(C)O | – | inactive |
| CCOC(=O)CS | 12.1% [at 95.3 µM] (inactive) | – |
| C[C@]12CCC(=O)C=C1CC[C@@H]1[C@@H]2CC[C@@]2(C)[C@H]1CC[C@]2(O)C(=O)CO | -3.38% (inactive) | – |
| Cc1cccc(C)c1NC(=O)CN1CCCCCC1 | 1.04% (inactive) | – |
| CCCCC(CC)COC(=O)COc1cc(Cl)c(Cl)cc1Cl (stereo not given) | -16.1% (inactive) | – |
